Screens as filed in PubChem.
Cruzain noTriton: inhibitors of Trypanosoma cruzi cruzain without detergent. P25779. purified cruzain, Z-FR-AMC fluorescence, no detergent. Potency, µM, for inactives: max response, negative = inhibition, actives largely listed as inhibitors. actives 2.3% (n = 200,000);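 also: plate controls were enzyme without inhibitor for no effect and buffer without enzyme for full effect; nearly all actives have a fitted effect of over 40% in size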
Target sequence (P25779 123-467 limits assumed): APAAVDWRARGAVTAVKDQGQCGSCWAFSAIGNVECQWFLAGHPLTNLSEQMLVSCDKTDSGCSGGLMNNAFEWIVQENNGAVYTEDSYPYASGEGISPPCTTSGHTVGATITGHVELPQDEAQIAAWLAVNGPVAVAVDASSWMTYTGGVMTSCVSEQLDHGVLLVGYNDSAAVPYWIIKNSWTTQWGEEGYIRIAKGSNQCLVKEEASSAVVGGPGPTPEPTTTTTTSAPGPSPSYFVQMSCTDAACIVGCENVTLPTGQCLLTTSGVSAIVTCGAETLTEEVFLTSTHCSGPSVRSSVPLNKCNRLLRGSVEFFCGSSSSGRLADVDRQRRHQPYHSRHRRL
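Detergent-free condition (0.00005% Triton X-100) in acetate buffer pH 5.5 with DTT. 1.5 nM enzyme and compound were pre-mixed 15 min, then 2 uM Z-FR-AMC substrate added; reaction progress from fluorescence change between first and third reads (60 s).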
Cruzain inh Det: blocks cruzain activity in presence of Triton detergent. P25779. actives 0.43% (n = 200,000). purified cruzain, Z-FR-AMC fluorescence, 0.01% Triton. AID 1478. Potency, µM, inactives show max response, negative = inhibition, actives largely listed as inhibitors;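 also: plate controls were neutral wells for no effect and buffer without enzyme for full effect; nearly all actives have a fitted effect of over 40% in size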
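Detergent-containing arm of a paired screen for aggregation-based inhibition: 0.01% Triton X-100 present. Cruzain at 1.5 nM cleaved 2 uM Z-FR-AMC at pH 5.5 with 5 mM DTT; AMC fluorescence gain over 60 s measured activity.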
Active calls of the source: *; ? = inconclusive. An excerpt weighted towards active compounds, which were near 2.5% of everything screened. Calls follow the shape of the dose curve; as a rule, active = well fitted curve in the direction sought with a large enough effect; inconclusive = small, poorly fitted or top-dose-only effect, or another doubt; inactive = no such curve, though single readings can be large; an effect the other way counts as inactive or inconclusive. Potency is read from the fitted curve at half-maximal effect.

SMILES	Cruzain noTriton	Cruzain inh Det
Cc1nn(-c2ccc(S(=O)(=O)O)cc2)c(O)c1N=Nc1ccc(-c2ccc(N=Nc3ccc4c(S(=O)(=O)O)cc(S(=O)(=O)O)c(N)c4c3O)c(O)c2)cc1O.[Cu].[Cu]	0.9%	-5.6%
Cc1ccc(C)c(NC(=O)C(Sc2ncnc3ccccc23)c2ccccc2)c1 (centres undefined)	0.2%	2.3%
COc1ccc(CN(C(=O)CSc2nnc(-c3ccccc3C)o2)c2ccc(F)cc2)cc1	-9.1%	-4.7%
O=C(CCN1C(=O)COc2ccccc21)NCc1ccco1	-6.7%	0.9%
CC(C)OCCCNc1ncnc2c1[nH]c1ccccc12	15.8µM*	?
CCOc1ccccc1N(C)C(=O)c1sc2nc3n(c(=O)c2c1C)CCCC3	-1.2%	-6.4%
Cc1ccc(NC(=S)NC(=O)c2ccc(F)cc2)cc1S(=O)(=O)Nc1ccccc1Cl	?	-5.2%
Cc1noc(NC(=O)Nc2ccccc2F)c1C#N	3.9%	2.6%
N#Cc1c(NC(=O)c2ccccc2)sc2c1CCCCC2	-1.2%	-10.1%
O=c1c2ccccc2c(-c2ccccc2)nn1-c1cc(Cl)ccc1[N+](=O)[O-]	?	-0.9%
CC(C)c1ccc(NC(=O)c2ccc(F)c(S(=O)(=O)N3CCc4ccccc4C3)c2)cc1	-5.1%	0.1%
CC12CC[C@@](C(=O)O)(C(=O)C1=O)C2(C)C	-2.5%	7.0%
Cc1cccc(CC2S/C(=N/c3ccccn3)NC2=O)c1 (centres undefined)	1.4%	1.2%
O=C(NCCO)C(=O)Nc1c2c(nn1-c1ccc(F)cc1)CSC2	2.0%	-7.0%
Cc1noc(C)c1C(=O)N1CCC2(CC1)CN(c1ccccn1)C2	-9.5%	-4.0%
O=c1cc(CN2CCN(c3ccccc3)CC2)c2c(ccc3ccccc32)o1	?	3.2%
CCOC(=O)c1noc2ncnc(Nc3cccc(OC)c3)c12	-7.0%	-1.3%
Cc1ccc(Cc2nnc3n(-c4ccccc4)nc(C(=O)c4ccccc4)n3c2=O)cc1	25.1µM*	-4.3%
CC(Sc1nnc(NC(=O)c2cc3ccccc3oc2=O)s1)c1ccccc1 (centres undefined)	12.6µM*	6.4%
CCOc1cc(/C=C/c2cc(C(=O)O)c3ccccc3n2)ccc1O	-10.0%	-9.9%
Cc1nc(N2CCOCC2)c2nc(-c3ccccc3)n(CCCN3CCCCC3C)c2n1 (centres undefined)	0.3%	-1.2%
CC(=O)OC1CC2C(C)(C)C(=O)C=C[C@]2(C)C2CC[C@@]3(C)C(c4ccoc4)OC(=O)C4O[C@@]43[C@]12C (some centres undefined)	28.6%	2.2%
CCOc1ccc(C2=Nn3c(nnc3-c3ccccc3)SC2)cc1Cl	20µM*	1.2%
Cn1cccc1/C=N/NC(=O)c1cc(-c2cccs2)nc2ccccc12	-20.4%	-9.1%
Cc1cc(Br)c(Cl)cc1NC(=O)CN1C(=O)C2C3CC(c4ccccc4)C(C3)C2C1=O (centres undefined)	12.6µM*	-6.5%
SMILES	Cruzain noTriton	Cruzain inh Det
CCCCCCCCCCCCCCCC(=O)OCC(O)C1OC(=O)C(O)=C1O (centres undefined)	?	-14.4%
Cc1cc(Cl)c(OCCCN(C)C)c(Br)c1	5.01µM*	0.1%
COc1cc(-c2nc(-c3ccc4c(c3)[nH]c(=O)n4C)no2)cc(OC)c1OC	9.2%	1.4%
CCOc1ccccc1Nc1nc(-c2ccc(C)cc2)c(CC(=O)O)s1	?	-8.3%
COc1ccc(CN[C@H](C)C(=O)O)cc1	-1.7%	4.0%
N#C/C(=C/c1cn(Cc2ccccc2Cl)c2ccccc12)C(=O)Nc1cccc(Cl)c1	3.16µM*	-1.6%
O=C(Nc1ccccc1N1CCCC1)c1ccc(Br)o1	-6.0%	-4.0%
CN1C(=O)/C(=N/OC(=O)c2ccccc2)c2ccccc21	6.31µM*	4.47µM*
CCc1ccc(NC(=O)CSc2nnc(COc3ccc4c(c3)CCCC4)o2)cc1	15.8µM*	5.0%
Cc1ccc(-c2nn(-c3ccccc3)cc2C(=O)OCC(=O)Nc2ncc(Cl)cc2Cl)cc1	31.6µM*	-5.9%
CCN(CC)Cc1c(O)c(Cl)cc2c3c(c(=O)oc12)CCCC3	-22.0%	?
CC1CCc2c(sc3nc(-c4cc5ccccc5oc4=O)nc(Cl)c23)C1 (centres undefined)	-17.4%	3.8%
O=C(CC1SC(=Nc2ccccc2)N(CCCO)C1=O)Nc1ccc(Cl)cc1 (centres undefined)	?	-13.3%
COC(=O)c1cc(=O)c(O)c2c(O)c(O)ccc2c1	-12.9%	-21.8%
CCCC(=O)n1nc(-c2ccco2)nc1NCc1ccccc1Cl	2.1%	-0.4%
Cc1cc(CN2CCCCC2)c(O)c(CN2CCCCC2)c1	-9.3%	0.3%
Cc1ccccc1NC(=O)CSc1ccc(-c2ccco2)nn1	1.5%	-3.5%
O=c1c(-c2ccc(Cl)cc2)nc2cncnc2n1Cc1ccccc1Cl	-12.3%	3.6%
Cc1c(CNCCCc2ccccc2)c(C(=O)O)c(C)n1Cc1ccc(Cl)cc1	-1.8%	-2.8%
CCOC(=O)C1(C)C=C(Nc2ccc(OC)cc2)C(=O)N1c1ccc(OC)cc1 (centres undefined)	15.8µM*	6.4%
Cc1sc(NC(=S)NC(=O)c2ccc(C(C)(C)C)cc2)c(C#N)c1C	10µM*	1.3%
O=C(CSc1ccccc1)Nc1ccc(N2CCN(c3ccccc3)CC2)c(F)c1	12.6µM*	9.0%
COc1ccc(CNC(=O)CCCn2nc(C)c3sc4ccccc4c3c2=O)cc1OC	-22.3%	-4.8%
CCCn1c(C)cc(/C=C(\C#N)C(=O)OCC(=O)Nc2ccc(OC)c(Cl)c2)c1C	-11.8%	-9.8%
Cc1ccc(S(=O)(=O)c2c(Nc3cc(F)ccc3F)sc(C(=O)c3ccc(F)cc3)c2N)cc1	3.16µM*	-5.1%
SMILES	Cruzain noTriton	Cruzain inh Det
COc1ccccc1[C@@H]1C(c2cccc(C)c2)=NN(c2ccccc2)[C@H]1C(=O)N1CCOC1=O	15.8µM*	-4.4%
CCc1ccc(CCN2CCCCC2)nc1	6.7%	2.1%
COc1ccc(-c2csc(NC(=O)c3cc(-c4cccs4)nc4ccccc34)n2)c(OC)c1	5.01µM*	1.9%
Cc1cccc(C)c1NCc1nnc(SCC(=O)Nc2nc(-c3ccccc3)cs2)n1-c1ccccc1	?	-1.0%
O=C(NNC(=O)c1cc2cc3ccccc3nc2s1)c1cccc(Cl)c1	25.1µM*	?
CCCCCCc1cc2cc(S(=O)(=O)c3ccc(Cl)cc3)c(=O)oc2cc1O	12.6µM*	-5.2%
Cc1c(C)n(Cc2ccc(F)cc2)c2ccc(C(=O)N3CCN(c4ccc(Cl)cc4)CC3)cc12	7.94µM*	1.7%
CC(C)(SCc1ccccc1)[C@H](N)C(=O)O	-5.3%	1.2%
COc1ccc(S(=O)(=O)N2CCN(c3ccc(C)cc3C)CC2)cc1OC	?	-4.4%
CCc1ccc(NCc2cc3cc4c(cc3n(CC(=O)Nc3ccc(Cl)cc3)c2=O)OCO4)cc1	15.8µM*	-1.3%
O=C(/C=C/c1ccccc1)NC(=S)NNC(=O)Cc1cccs1	?	6.2%
